Measured values: PubChem BioAssay (EPA / NIEHS)
Calls of active or inactive are those of the source. How the source made its calls: active means hit-call score of the fitted dose curve at least 0.9, where 1 is the maximum; inactive means score below 0.9.

Assays:
[1] = ATG_CRE_CIS: Attagene CIS-FACTORIAL HepG2 Assay for human cAMP Responsive Element (CRE) binding protein 3 (AID 2282926); details: HepG2 CRE cis-reporter, Attagene multiplexed mRNA; actives raise or lower the signal
How it was run: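 Transfected HepG2 were treated for 24 hours, then RNA was extracted and reporter cDNA amplified with sequence-specific primers. Labelled fragments were separated by capillary electrophoresis, and the CRE signal was fitted bidirectionally with DMSO as baseline.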

[2] = ATG_DR4_LXR_CIS: Attagene CIS-FACTORIAL HepG2 Assay for human Liver X Receptor (LXR), DR4 submotif (AID 2282929); details: HepG2 Attagene DR4 cis-reporter, mRNA transcription; actives raise or lower the signal
How it was run: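 DR4 cis-reporter in HepG2, 24 h exposure. Detection: RT-PCR, 6-FAM labelling, CE fragment analysis. Endpoint fitted bidirectionally, DMSO = baseline.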

[3] = ATG_AP_1_CIS: Attagene CIS-FACTORIAL HepG2 Assay for human Activator Protein 1 (AP-1) (AID 2282931); details: HepG2 Attagene cis-factorial AP-1 reporter mRNA; actives raise or lower the signal
How it was run: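 Cis-regulated reporter units transiently expressed in HepG2 report endogenous transcription-factor activity. Signal: reporter mRNA at 24 h, via RT-PCR and fluorescent capillary electrophoresis. Endpoint derived by bidirectional fitting, DMSO as negative control.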

[4] = ATG_AP_2_CIS: Attagene CIS-FACTORIAL HepG2 Assay for human Activator Protein 2 (AP-2) (AID 2282932); details: HepG2 AP-2 cis-reporter, Attagene transcription factor profiling; actives raise or lower the signal
How it was run: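 Multiplexed mRNA reporter assay in HepG2: cis-regulated units report endogenous factor activity after 24 h treatment. Fluorescence from capillary electrophoresis of RT-PCR products gives the signal, with DMSO as baseline.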

[5] = biological target: Transcription factor E2F1 (Homo sapiens) (UniProt Q01094); test: ATG_E2F_CIS: Attagene CIS-FACTORIAL HepG2 Assay for human E2F Transcription Factor 1 (AID 2282935); details: HepG2 Attagene cis-reporter, E2F reporter RNA transcripts; actives raise or lower the signal
How it was run: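 Measures reporter transcript levels via RT-PCR with capillary electrophoresis detection in HepG2 cells harboring cis-regulated reporter units; 24 h post-dose; bidirectional curve fitting with DMSO as baseline.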

[6] = ATG_M_61_CIS: Attagene CIS-FACTORIAL HepG2 Assay for M61 Transcription Factor (Internal Marker) (AID 2282937); details: HepG2 Attagene CIS-FACTORIAL M61 internal marker reporter; actives raise or lower the signal
How it was run: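 Background-control endpoint: HepG2 cells with cis-regulated reporter constructs, 24 h exposure, reporter mRNA detected via fluorescent primer extension and capillary electrophoresis; values from bidirectional fitting with DMSO baseline.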

[7] = ATG_EGR_CIS: Attagene CIS-FACTORIAL HepG2 Assay for human Early Growth Response 1 (EGR1) (AID 2282938); details: HepG2 Attagene CIS-FACTORIAL EGR reporter mRNA; actives raise or lower the signal
How it was run: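 Endpoint derived by bidirectional fitting versus DMSO vehicle. Method: cis-promoter reporter units transfected into HepG2, 24 h dosing, RNA isolation, RT-PCR with 6-FAM primer extension and HpaI digestion, then capillary electrophoresis fluorescence detection.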

[8] = ATG_M_19_CIS: Attagene CIS-FACTORIAL HepG2 Assay for M19 Transcription Factor (Internal Marker) (AID 2282939); details: HepG2 Attagene CIS-FACTORIAL M19 internal marker reporter; actives raise or lower the signal
How it was run: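 HepG2 cells transiently transfected with cis-regulated multiplexed reporter units, dosed 24 h. Reporter mRNA quantified by RT-PCR and capillary electrophoresis; internal background marker fitted bidirectionally versus DMSO.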

[9] = ATG_Ets_CIS: Attagene CIS-FACTORIAL HepG2 Assay for human Erythroblast Transformation Specific (ETS) (AID 2282941); details: HepG2 ETS cis-reporter transcription, actives raise or lower the signal
How it was run: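 HepG2 cells transfected with multiple cis-regulated reporter units measuring endogenous ETS-driven transcription, 24 h after dosing. Reporter mRNA quantified by RT-PCR with capillary electrophoresis; bidirectional fit relative to DMSO.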

[10] = biological target: Hepatocyte nuclear factor 3-beta (Homo sapiens) (UniProt Q9Y261); test: ATG_FoxA2_CIS: Attagene CIS-FACTORIAL HepG2 Assay for human Forkhead box A2 (FOXA2) (AID 2282942); details: HepG2 cis-reporter transcription factor activity, 24 h; actives raise or lower the signal
How it was run: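 Measured: reporter mRNA induction or loss in HepG2 transiently carrying multiple cis-regulated reporter units, 24 h after dosing. Quantified by RT-PCR plus capillary electrophoresis, normalised to DMSO.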

[11] = ATG_GATA_CIS: Attagene CIS-FACTORIAL HepG2 Assay for human GATA Binding Protein (AID 2282944); details: HepG2 GATA cis-element reporter, Attagene multiplex mRNA; actives raise or lower the signal
How it was run: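 HepG2 cells transiently transfected with multiplexed cis-element reporter units measure endogenous GATA activity; after 24 h compound exposure, reporter mRNA quantified by RT-PCR and capillary electrophoresis. Changes fitted in both directions vs DMSO.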

[12] = ATG_GLI_CIS: Attagene CIS-FACTORIAL HepG2 Assay for human Zinc Finger Protein GLI1 (AID 2282945); details: HepG2, Attagene cis-factorial reporter mRNA, GLI element; actives raise or lower the signal
How it was run: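 Transiently transfected HepG2 cells report endogenous transcription factor activity via cis-element-driven reporter units. After 24 h compound exposure, reporter mRNA was measured by RT-PCR with capillary electrophoresis; bidirectional fitting against DMSO baseline.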

[13] = ATG_ISRE_CIS: Attagene CIS-FACTORIAL HepG2 Assay for human Interferon Regulatory Factor 1 (IRF1) binding to an Interferon-Stimulated Response Element (ISRE) (AID 2282948); details: HepG2 ISRE cis-reporter (Attagene), mRNA transcription readout; actives raise or lower the signal
How it was run: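 Transiently transfected HepG2 cells carrying cis-element reporter units, dosed 24 hours. Reporter mRNA quantified by RT-PCR, fluorescent primer extension, HpaI digestion and capillary electrophoresis. Bidirectional fitting relative to DMSO.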

[14] = ATG_M_32_CIS: Attagene CIS-FACTORIAL HepG2 Assay for M32 Transcription Factor (Internal Marker) (AID 2282949); details: HepG2 Attagene cis-factorial M32 reporter, mRNA; actives raise or lower the signal;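 further: background control marker of the multiplexed CIS panel rather than a real target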
How it was run: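 Internal background marker read-out: RT-PCR/capillary electrophoresis fluorescence of reporter transcripts from transiently transfected HepG2 cells after 24 h chemical exposure. Activity fitted bidirectionally relative to DMSO negative control.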

[15] = ATG_M_06_CIS: Attagene CIS-FACTORIAL HepG2 Assay for M06 Transcription Factor (Internal Marker) (AID 2282950); details: HepG2 Attagene CIS-FACTORIAL M06 internal marker reporter; actives raise or lower the signal
How it was run: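 Internal background marker within multiplexed cis-reporter HepG2 system. Cells transiently transfected, dosed 24 h; reporter mRNA measured by RT-PCR, HpaI digestion and capillary electrophoresis. Bidirectional fit relative to DMSO.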

[16] = ATG_MRE_CIS: Attagene CIS-FACTORIAL HepG2 Assay for human Metal Responsive Element (MRE) (AID 2282954); details: HepG2 MRE cis-reporter transcription, Attagene multiplex; actives raise or lower the signal
How it was run: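 Fluorescent reporter fragments separated by capillary electrophoresis give mRNA induction for the MRE unit after 24 h treatment of transfected HepG2 cells. Endogenous transcription-factor activity is read; DMSO serves as negative control and baseline.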

[17] = biological target: Paired box protein Pax-6 (Homo sapiens) (UniProt P26367); test: ATG_Pax6_CIS: Attagene CIS-FACTORIAL HepG2 Assay for human Paired Box 6 (PAX6) (AID 2282956); details: HepG2 CIS-FACTORIAL PAX6 reporter transcription, RNA readout; actives raise or lower the signal
How it was run: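 HepG2 cells transiently transfected with cis-promoter-driven multiplexed reporter units sensing endogenous transcription factor activity; 24 h chemical exposure. Reporter mRNA quantified by RT-PCR, 6-FAM labelling, HpaI digestion and capillary electrophoresis; bidirectional fit versus DMSO baseline.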

[18] = ATG_PXRE_CIS: Attagene CIS-FACTORIAL HepG2 Assay for human Pregnane X Receptor Element (PXRE) (AID 2282957); details: HepG2 Attagene CIS-FACTORIAL PXRE reporter, mRNA; actives raise or lower the signal
How it was run: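 Multiplexed cis-reporter assay in transiently transfected human HepG2 cells; 24 h chemical exposure. Reporter transcripts quantified by RT-PCR with fluorescent labeling and capillary electrophoresis.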

[19] = biological target: Transcription factor Sp1 (Homo sapiens) (UniProt P08047); test: ATG_Sp1_CIS: Attagene CIS-FACTORIAL HepG2 Assay for human Specificity Protein 1 (Sp1) (AID 2282961); details: HepG2 Sp1 cis-reporter transcription, actives raise or lower the signal
How it was run: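 Endpoint reflects endogenous Sp1 transcriptional activity, not an exogenous fusion protein: HepG2 cells with transfected cis-regulated reporters, 24 h dosing, RT-PCR/capillary electrophoresis mRNA read-out, DMSO-normalised bidirectional fit.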

[20] = biological target: Signal transducer and activator of transcription 3 (Homo sapiens) (UniProt P40763); test: ATG_STAT3_CIS: Attagene CIS-FACTORIAL HepG2 Assay for human Signal Transducer and Activator of Transcription 3 (STAT3) (AID 2282963); details: HepG2, Attagene cis-factorial STAT3 reporter transcription; actives raise or lower the signal
How it was run: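 Values derive from bidirectional fits relative to DMSO of reporter mRNA levels, measured by RT-PCR with capillary electrophoresis, in HepG2 cells carrying transiently transfected cis-regulated reporter units and exposed 24 h.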

Measured: AC50

Hepatocyte nuclear factor 3-beta (Homo sapiens), sequence (Q9Y261 whole entry, looked up): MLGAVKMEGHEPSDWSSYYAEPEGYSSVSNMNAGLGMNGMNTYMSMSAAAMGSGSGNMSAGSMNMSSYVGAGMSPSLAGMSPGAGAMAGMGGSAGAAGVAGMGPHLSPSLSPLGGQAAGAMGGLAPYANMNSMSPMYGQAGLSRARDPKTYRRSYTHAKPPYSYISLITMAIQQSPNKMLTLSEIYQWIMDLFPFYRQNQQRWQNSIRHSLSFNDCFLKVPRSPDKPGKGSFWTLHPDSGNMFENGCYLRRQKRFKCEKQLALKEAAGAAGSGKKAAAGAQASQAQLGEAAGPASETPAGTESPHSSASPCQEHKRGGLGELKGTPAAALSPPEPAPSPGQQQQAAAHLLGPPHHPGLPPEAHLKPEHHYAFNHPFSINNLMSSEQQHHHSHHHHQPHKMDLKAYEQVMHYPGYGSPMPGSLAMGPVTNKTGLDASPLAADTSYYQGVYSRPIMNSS
Signal transducer and activator of transcription 3 (Homo sapiens), sequence (P40763 whole entry, looked up): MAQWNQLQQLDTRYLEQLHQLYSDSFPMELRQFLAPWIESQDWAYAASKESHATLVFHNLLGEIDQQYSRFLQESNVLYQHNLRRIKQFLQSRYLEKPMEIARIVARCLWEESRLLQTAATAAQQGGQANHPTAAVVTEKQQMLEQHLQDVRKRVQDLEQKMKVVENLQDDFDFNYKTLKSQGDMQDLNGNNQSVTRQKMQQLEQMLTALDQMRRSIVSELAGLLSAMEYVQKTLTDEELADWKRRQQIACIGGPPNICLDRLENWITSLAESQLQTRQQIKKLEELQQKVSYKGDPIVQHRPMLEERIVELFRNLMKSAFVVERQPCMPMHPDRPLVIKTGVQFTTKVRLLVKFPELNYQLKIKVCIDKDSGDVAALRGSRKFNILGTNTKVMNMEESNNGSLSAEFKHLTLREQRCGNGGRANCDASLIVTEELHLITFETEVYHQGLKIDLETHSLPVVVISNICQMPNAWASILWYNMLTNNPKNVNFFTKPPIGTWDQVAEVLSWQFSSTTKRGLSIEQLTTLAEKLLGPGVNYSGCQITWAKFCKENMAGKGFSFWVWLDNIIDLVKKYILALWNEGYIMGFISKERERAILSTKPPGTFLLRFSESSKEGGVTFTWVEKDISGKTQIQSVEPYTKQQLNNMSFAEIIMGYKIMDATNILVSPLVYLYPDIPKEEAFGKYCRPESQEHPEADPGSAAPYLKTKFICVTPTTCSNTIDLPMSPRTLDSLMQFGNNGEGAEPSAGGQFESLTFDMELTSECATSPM
Transcription factor E2F1 (Homo sapiens), sequence (Q01094 whole entry, looked up): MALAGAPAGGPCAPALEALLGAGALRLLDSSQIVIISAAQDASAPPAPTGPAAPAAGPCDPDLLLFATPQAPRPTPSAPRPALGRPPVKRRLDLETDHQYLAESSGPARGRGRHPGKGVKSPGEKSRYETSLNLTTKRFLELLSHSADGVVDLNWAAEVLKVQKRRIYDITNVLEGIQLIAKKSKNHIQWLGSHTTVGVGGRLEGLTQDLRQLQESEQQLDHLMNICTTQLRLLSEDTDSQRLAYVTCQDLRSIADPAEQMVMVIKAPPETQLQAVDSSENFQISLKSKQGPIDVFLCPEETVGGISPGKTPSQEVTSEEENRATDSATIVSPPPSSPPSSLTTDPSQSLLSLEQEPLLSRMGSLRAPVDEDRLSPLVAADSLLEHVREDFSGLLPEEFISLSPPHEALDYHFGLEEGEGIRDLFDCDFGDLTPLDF
Transcription factor Sp1 (Homo sapiens), sequence (P08047 whole entry, looked up, the tested form may be a part): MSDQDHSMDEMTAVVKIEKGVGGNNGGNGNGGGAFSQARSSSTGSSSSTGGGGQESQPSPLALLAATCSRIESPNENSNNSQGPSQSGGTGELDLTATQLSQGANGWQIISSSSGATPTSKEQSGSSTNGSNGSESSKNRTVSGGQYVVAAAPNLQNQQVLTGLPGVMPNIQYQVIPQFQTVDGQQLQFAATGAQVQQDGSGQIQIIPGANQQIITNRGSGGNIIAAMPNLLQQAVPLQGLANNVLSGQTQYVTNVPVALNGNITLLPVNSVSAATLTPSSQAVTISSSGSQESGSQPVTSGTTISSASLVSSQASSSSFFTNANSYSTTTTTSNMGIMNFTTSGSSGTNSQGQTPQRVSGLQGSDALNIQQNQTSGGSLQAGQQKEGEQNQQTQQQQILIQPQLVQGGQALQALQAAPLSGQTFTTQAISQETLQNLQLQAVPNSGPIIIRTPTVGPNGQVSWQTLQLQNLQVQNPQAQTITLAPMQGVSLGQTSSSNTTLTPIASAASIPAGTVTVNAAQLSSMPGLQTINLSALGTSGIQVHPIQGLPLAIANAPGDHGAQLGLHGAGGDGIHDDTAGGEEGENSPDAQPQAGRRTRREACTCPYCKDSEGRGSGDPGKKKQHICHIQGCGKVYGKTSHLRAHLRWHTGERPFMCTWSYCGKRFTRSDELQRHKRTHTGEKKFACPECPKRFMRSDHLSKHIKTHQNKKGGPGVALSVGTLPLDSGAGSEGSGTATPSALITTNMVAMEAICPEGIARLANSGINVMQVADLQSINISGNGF
Paired box protein Pax-6 (Homo sapiens), sequence (P26367 whole entry, looked up): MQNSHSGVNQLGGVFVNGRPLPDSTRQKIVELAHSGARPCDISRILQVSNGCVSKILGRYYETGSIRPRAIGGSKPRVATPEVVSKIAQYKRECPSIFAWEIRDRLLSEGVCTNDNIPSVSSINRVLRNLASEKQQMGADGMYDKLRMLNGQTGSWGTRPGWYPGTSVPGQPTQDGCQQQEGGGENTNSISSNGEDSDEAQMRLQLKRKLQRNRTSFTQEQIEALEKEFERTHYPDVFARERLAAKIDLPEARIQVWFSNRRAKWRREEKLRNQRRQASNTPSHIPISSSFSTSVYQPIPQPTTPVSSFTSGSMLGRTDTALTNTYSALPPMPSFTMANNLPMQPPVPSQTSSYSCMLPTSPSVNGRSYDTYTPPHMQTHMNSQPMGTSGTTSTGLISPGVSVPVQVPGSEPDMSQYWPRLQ

CCN(CC)C(=S)S
active: [3] 65.5 µM | [16] 71.9 µM | [18] 22.7 µM
inactive: [1] | [2] | [4] | [5] | [6] | [7] | [8] | [9] | [10] | [11] | [12] | [13] | [14] | [15] | [17] | [19] | [20]

O=[N+]([O-])c1cc([N+](=O)[O-])c2ccccc2c1
inactive: [1] | [2] | [4] | [5] | [6] | [7] | [8] | [9] | [10] | [11] | [12] | [13] | [14] | [15] | [16] | [17] | [19] | [20]
active: [3] 14.5 µM | [18] 8.8 µM

Nc1ccccc1C(=O)Oc1ccc2ccccc2c1
active: [2] 63.9 µM | [4] 66.8 µM | [8] 166 µM | [9] 75.7 µM | [11] 143 µM | [12] 70.9 µM | [16] 67.2 µM | [17] 46.9 µM | [19] 56.2 µM | [20] 74.5 µM
inactive: [1] | [3] | [5] | [6] | [7] | [10] | [13] | [14] | [15] | [18]

N#Cc1cccc(C#N)c1
inactive: [1] | [2] | [3] | [4] | [5] | [6] | [7] | [8] | [9] | [10] | [11] | [12] | [13] | [14] | [15] | [16] | [17] | [18] | [19] | [20]

CCC(C)c1cc(C(C)(C)C)cc(-n2nc3ccccc3n2)c1O (stereo not given)
inactive: [1] | [3] | [4] | [5] | [6] | [7] | [8] | [9] | [10] | [11] | [12] | [13] | [14] | [15] | [16] | [17] | [19] | [20]
active: [2] 19.3 µM | [18] 4.36 µM

CC(=O)/C=C/c1ccccc1
inactive: [1] | [4] | [5] | [6] | [8] | [9] | [10] | [11] | [12] | [14] | [15] | [19] | [20]
active: [2] 78.1 µM | [3] 86.4 µM | [7] 69.4 µM | [13] 100 µM | [16] 37.8 µM | [17] 69 µM | [18] 26.4 µM

C=CC(=O)OCC(CC)CCCC (stereo not given)
inactive: [1] | [3] | [4] | [5] | [6] | [7] | [8] | [9] | [10] | [11] | [12] | [13] | [14] | [15] | [16] | [17] | [18] | [19] | [20]
active: [2] 147 µM
